# Measurements reported in PubChem BioAssay.
# Activity calls are given as the source filed them.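 Rule for the calls, unless noted: active = visual image review flags a hit and inhibition of aggregation exceeds 20%; inconclusive = visual hit but inhibition at or below 20%; inactive = no hit on visual image review.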
# Key:
# [1] = inhibitors of TNFa-induced NFkB p65 translocation, primary screen, imaging, HUVEC, MLSMR starter and 10KST1 sets (AID 438;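 active = inhibition above 20% together with a positive visual image hit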;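 note: compound added about 3h40 before a 20 min TNFalpha stimulation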;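 for inhibition: signal is the nuclear over cytoplasmic p65 intensity ratio per well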); conditions: HUVEC TNFa-induced p65 nuclear translocation; cell count: measured here: nuclei count (cytotoxicity indicator), at 2.08 µM; inhibition: at 2 µM, stronger effect = higher value, 0% TNFa-plus-vehicle, 100% no-TNFa wells
# [2] = inhibitors of mutant huntingtin aggregation, primary screen, imaging, exon1htt(103Q)mCFP cells, high-content imaging (AID 483); conditions: exon1htt(103Q)mCFP cell line, aggregate imaging, at 2 µM; inhibition of aggregation: stronger effect = higher value; nuclei count: measured here: cell count, toxicity;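 note: compound exposure lasted 3 days before fixation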;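 for nuclei count: percent of the per-plate median nuclei count of sample wells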
# [3] = inhibitors of E-selectin induction by TNFa, primary screen, imaging, HUVEC, immunofluorescence, MLSMR starter and 10KST1 sets (AID 487;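 active = visually confirmed hit in the image check and inhibition above 20%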;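 for inhibition: signal is fraction of cell area covered by stained E-selectin grains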;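 for nuclei count: 100% = median nuclei count of all wells on the same plate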); conditions: HUVEC TNFalpha-induced E-selectin immunofluorescence imaging, at 2 µM; inhibition: stronger effect = higher value; nuclei count: measured here: cell number, toxicity
# [4] = molecular target: Voltage-gated potassium channel subunit beta-2 (Rattus norvegicus) (UniProt P62483); experiment: KvBeta enzyme negative modulators, primary screen, biochemical, NADPH fluorescence (AID 622;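 active = fluorescence slope higher than the sample average by over 3 SD, cut at about -0.22 in these data, passing the limit was not always enough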;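 note: slope of raw intensity against log time taken from 70 to 1610 s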); conditions: recombinant KvBeta, 4-cyanobenzaldehyde reduction, at 10 µM, stronger effect = higher value
# Voltage-gated potassium channel subunit beta-2 (Rattus norvegicus), sequence (P62483 whole entry, looked up): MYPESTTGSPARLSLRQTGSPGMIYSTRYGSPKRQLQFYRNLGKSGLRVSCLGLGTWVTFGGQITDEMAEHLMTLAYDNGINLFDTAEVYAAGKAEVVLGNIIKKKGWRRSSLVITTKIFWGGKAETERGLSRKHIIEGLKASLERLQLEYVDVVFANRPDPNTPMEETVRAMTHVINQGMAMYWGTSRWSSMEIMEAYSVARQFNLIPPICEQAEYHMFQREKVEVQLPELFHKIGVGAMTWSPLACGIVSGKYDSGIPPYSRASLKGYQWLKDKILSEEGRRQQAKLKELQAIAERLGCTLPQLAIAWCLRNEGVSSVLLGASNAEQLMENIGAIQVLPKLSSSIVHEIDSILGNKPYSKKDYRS
# [5] = molecular target: Voltage-gated potassium channel subunit beta-2 (Rattus norvegicus) (UniProt P62483); experiment: KvBeta positive modulators, primary screen, biochemical, NADPH fluorescence (AID 623;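 active = NADPH fluorescence slope more negative than the mean of all samples by about 3 SD, 99.7% confidence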;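 note: fluorescence intensity change per second fitted from 20 to 320 s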); conditions: Recombinant KvBeta, NADPH fluorescence decrease slope, 10 min; at 10 µM; stronger effect = lower value
# [6] = molecular target: Alpha-2C adrenergic receptor (Homo sapiens) (UniProt P18825); experiment: modulators of alpha2C/GIRK thallium flux, primary screen, cell-based, HEK293 alpha2C/GIRK1/2 (AID 624;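 active = fluorescence slope after compound addition differing from the mean of all screened samples at 99.7% confidence, in either direction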;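 note: slope of fluorescence ratio to pre-addition baseline per second over 15 to 24 s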); conditions: thallium flux BTC fluorescence, at 10 µM, actives lie on both sides
# Alpha-2C adrenergic receptor (Homo sapiens), sequence (P18825 whole entry, looked up): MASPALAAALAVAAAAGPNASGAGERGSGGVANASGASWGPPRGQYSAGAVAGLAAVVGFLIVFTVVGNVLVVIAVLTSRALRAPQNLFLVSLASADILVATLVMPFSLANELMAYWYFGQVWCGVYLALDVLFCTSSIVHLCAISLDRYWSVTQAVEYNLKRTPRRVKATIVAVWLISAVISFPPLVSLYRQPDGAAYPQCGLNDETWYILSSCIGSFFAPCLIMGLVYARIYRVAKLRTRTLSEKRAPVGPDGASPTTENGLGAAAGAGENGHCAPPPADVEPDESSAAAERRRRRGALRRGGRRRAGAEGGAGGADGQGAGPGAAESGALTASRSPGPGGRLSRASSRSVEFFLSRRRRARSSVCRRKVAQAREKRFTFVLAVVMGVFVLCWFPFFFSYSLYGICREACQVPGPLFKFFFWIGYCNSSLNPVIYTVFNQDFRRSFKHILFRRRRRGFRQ
# [7] = inhibitors of Sendai virus-induced IRF3 signaling, primary screen, TLR/RLR signaling modifier project, cell-based, Sendai virus stimulus, luciferase, 10K MLSCN set (AID 602276;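 active = inhibition at or above 50% at 10 µM; inactive = inhibition below 50%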;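 note: firefly luciferase from ISG56 promoter only with Renilla not read in this screen; 0% = Sendai virus plus DMSO and 100% = medium plus DMSO without virus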); conditions: HEK293 RL24 IRF3 luciferase reporter, at 10 µM, stronger effect = higher value
# [8] = inhibitors of poly I:C-induced TLR3 signaling, primary screen, cell-based, poly I:C stimulus, luciferase, 10K MLSCN set (AID 602277;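 active = inhibition of the reporter signal at or above 50%; inactive = inhibition below 50%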); conditions: HEK293-TLR3 RL24 IRF3 luciferase reporter, at 10 µM, stronger effect = higher value
Compound,cell count [1],inhibition [1],inhibition of aggregation [2],nuclei count [2],inhibition [3],nuclei count [3],fluorescence slope [4],NADPH fluorescence slope [5],slope [6],inhibition [7],inhibition [8]
CCOCCCNC(=O)CN1CCN(Cc2ccccc2C)C1=O,600,-4.4% (inactive),-25.9% (inactive),108%,-42% (inactive),117%,-0.574 (inactive),-5.1e-05 (inactive),0.00699 (inactive),-1.33% (inactive),19.7% (inactive)
CCc1cccc(NC(=O)CCc2nc(-c3cccs3)no2)c1,681,11.3% (inactive),-7.6% (inactive),106%,7.6% (inactive),114%,-0.531 (inactive),-2.7e-05 (inactive),0.00567 (inactive),-5.35% (inactive),18.5% (inactive)
CCCCC(=O)NCCc1cc2ccc(OC)cc2[nH]c1=O,341,-17% (inactive),25.1% (inactive),84.4%,-5.9% (inactive),91.4%,-0.464 (inactive),-0.000398 (inactive),0.00611 (inactive),-3.47% (inactive),98.8% (active)
CCCOc1ccc2ccccc2c1/C=N/n1cnnc1,209,4.6% (inactive),-0.3% (inactive),89.4%,-4.9% (inactive),89.2%,-0.31 (inactive),-1.6e-05 (inactive),0.008 (inactive),7.93% (inactive),3.78% (inactive)
CCOC(=O)N1CCN(C(=O)c2ccc(CS(=O)(=O)c3c(Cl)cccc3Cl)o2)CC1,512,-5% (inactive),2.1% (inactive),102%,-97.8% (inactive),116%,-0.419 (inactive),-6.8e-05 (inactive),0.00631 (inactive),-2.6% (inactive),21.2% (inactive)
CCOC(=O)N1CCN(CCC(=O)c2ccc(Cl)cc2)CC1,533,-10.6% (inactive),-1.1% (inactive),116%,-30.8% (inactive),69.7%,-0.611 (inactive),-3.9e-05 (inactive),0.00547 (inactive),2.5% (inactive),2.89% (inactive)
Cc1cc(C)c2c(=O)n(CC(=O)NCCCN3CCN(c4ccccc4F)CC3)sc2n1,725,-2.8% (inactive),2.8% (inactive),105%,-81.4% (inactive),119%,-0.525 (inactive),-4.4e-05 (inactive),0.00504 (inactive),12% (inactive),34.1% (inactive)
CCOC(=O)C(CCc1nnc(N)s1)C(=O)OCC,710,-6.3% (inactive),3.1% (inactive),105%,-16.4% (inactive),98.7%,-0.474 (inactive),1.7e-06 (inactive),0.00419 (inactive),16.5% (inactive),11.9% (inactive)
COc1ccc2nc3oc(C(=O)N4CCCCC4)cc3cc2c1,194,1.8% (inactive),-10.4% (inactive),105%,-13.7% (inactive),112%,-0.0908 (inactive),-2.5e-05 (inactive),0.00338 (inactive),-36.8% (inactive),-132% (inactive)
CCOC(=O)C1=C(C)NC(C)=C(C(=O)OCC)C1C(=O)OC1CCOC1=O (centres undefined),653,-4.7% (inactive),5.7% (inactive),112%,-121% (inactive),103%,-0.587 (inactive),-2.6e-05 (inactive),0.00602 (inactive),9.93% (inactive),20% (inactive)
C=CCn1c(SCn2nnc3ccccc3c2=O)nnc1-c1ccc(Br)cc1,447,-8.7% (inactive),6% (inactive),67.5%,-30.7% (inactive),110%,-0.328 (inactive),-5.6e-05 (inactive),0.00508 (inactive),-1.43% (inactive),-21.1% (inactive)
COc1cccc(C(=O)NC2=NCCS2)c1,400,-13.2% (inactive),29.5% (inactive),71.6%,-56.9% (inactive),131%,-0.496 (inactive),-3.2e-05 (inactive),0.00469 (inactive),-13.2% (inactive),-61.5% (inactive)
CC1CCC(NC(=O)C2(C)CCC(=O)N2Cc2cccnc2)CC1 (centres undefined),890,-5.2% (inactive),18.3% (inactive),70.4%,-7.7% (inactive),101%,-0.598 (inactive),-1.4e-05 (inactive),0.00748 (inactive),1.39% (inactive),32.6% (inactive)
CC(=O)c1c(C)[nH]c(C(=O)Nc2c(C)n(C)n(-c3ccccc3)c2=O)c1C,418,2% (inactive),-7.3% (inactive),112%,-137% (inactive),111%,-0.493 (inactive),-2.7e-05 (inactive),0.00389 (inactive),17.1% (inactive),21.5% (inactive)
